{
  "source": "PubChem BioAssay (NCI)",
  "note": "The panel holds about 83,000 compounds, 20% with a hit somewhere; the sample as a whole holds those more often.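 Percent growth is the endpoint: 0 to 100 indicates growth inhibition (40 means 60% inhibition), 0 means no net growth, and negative values indicate cell death.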 The source made the active and inactive calls. Rule for the calls: active = growth percent below 10; inactive = the rest.",
  "data": [
    {"tested_on": "SK-MEL-2 melanoma", "assay": "NCI-60 one-dose screen, 48 h (100 = growth as untreated, 0 = no growth, -100 = all killed)", "details": "10 µM unless noted", "values": [
      {"smiles": "COc1cc(/C=C/c2nnc(-c3cc(-c4ccccc4)n[nH]3)o2)cc(OC)c1OC", "growth": "89.7% (inactive)"},
      {"smiles": "COc1cc2c(-c3nc4cc(Cl)c(F)cc4s3)cc(=O)oc2c(C)c1OC", "growth": "-82.2% (active)"},
      {"smiles": "COc1cccc(-c2nnc(N)o2)c1", "growth": "107% (inactive)"},
      {"smiles": "CSc1nc2c(c(=O)n1C)C(c1ccccc1)C1=C(N2)/C(=C/c2ccccc2)CCC1", "note": "(stereo unspecified)", "growth": "29.5% (inactive)"},
      {"smiles": "CCCCCCC/C(=N\\N=C(N)N)c1ccc(O)cc1", "growth": "48.3% (inactive)"},
      {"smiles": "CCOC(=O)c1c(NC(=O)C2CCCCC2C(=O)O)sc2c1CCCC2", "note": "(stereo unspecified)", "growth": "107% (inactive)"},
      {"smiles": "O=C1/C(=C/c2ccc([N+](=O)[O-])s2)Oc2ccc(Br)cc21", "growth": "-62.2% (active)"},
      {"smiles": "CCOC(Cc1c(N)[nH]c(=S)[nH]c1=O)OCC", "growth": "124% (inactive)"},
      {"smiles": "CCN1C2=C(SC(=S)C1=C1SC(C(=O)OC)=C(C(=O)OC)S1)SC(=Nc1ccc(OC)cc1)C2=O", "growth": "-5.85% (active)"},
      {"smiles": "COc1cccc2c1O/C(=C\\c1c([N+](=O)[O-])ncn1C)C2=O", "growth": "97.6% (inactive)"},
      {"smiles": "CCCc1cc(=O)n2c(C(=O)Nc3ccccc3OC)c(C(=O)Nc3ccc(F)cc3)sc2n1", "growth": "91.6% [30 µM] (inactive)"},
      {"smiles": "C=Cc1nn2c(CCC(=O)c3nc4ccccc4[nH]3)nnc2s1", "growth": "97.5% (inactive)"},
      {"smiles": "CCOC(=O)C(C(C)=O)c1nc2sc3cc(Cl)ccc3n2c(=N)c1C#N", "note": "(stereo unspecified)", "growth": "74.1% (inactive)"},
      {"smiles": "COc1ccc2nccc(/C=C/c3ccnc4ccc(OC)cc34)c2c1", "growth": "112% (inactive)"},
      {"smiles": "COc1ccc(-c2cc(C(=O)Nc3nc4cc(C)c(C)cc4s3)nc3cc(-c4ccccc4)nn23)cc1OC", "growth": "113% (inactive)"},
      {"smiles": "Cn1c(=O)c2c(nc(Br)n2CCC(=O)Nc2ccc(F)cc2)n(C)c1=O", "growth": "100% (inactive)"},
      {"smiles": "COc1ccc(/C=C/C(=O)Nc2cccnc2Nc2ccc(F)cc2)cc1", "growth": "120% (inactive)"},
      {"smiles": "CC/C=C\\C=C/C(=O)N/C=C/CC1Cc2cccc(O)c2C(=O)O1", "note": "(stereo unspecified)", "growth": "95.8% (inactive)"},
      {"smiles": "Cc1cc(=O)n2n1-c1ccc(Cl)cc1NC(=O)C2", "growth": "118% (inactive)"},
      {"smiles": "CC[C@H](C)C(=O)O[C@H]1C[C@@H](C)C=C2C=C[C@H](C)[C@H](CC[C@@H]3C[C@@H](O)CC(=O)O3)[C@H]21", "growth": "36.8% (inactive)"},
      {"smiles": "O=C1/C(=C/c2ccc([N+](=O)[O-])o2)Oc2ccc(Br)cc21", "growth": "56.6% (inactive)"},
      {"smiles": "O=C1NCN(c2ccccc2)C12CCN(CCCC(c1ccc(F)cc1)c1ccc(F)cc1)CC2", "growth": "81% (inactive)"},
      {"smiles": "N#Cc1cnc2cc(OC[C@H](O)CO)c(NC(=O)CC3CSSC3)cc2c1Nc1ccc(OCc2cccc(F)c2)c(Cl)c1", "growth": "-70.6% (active)"},
      {"smiles": "COc1ccc(OC)c2c1[nH]c(=O)c1c3ccccc3cn21", "growth": "-56.8% (active)"},
      {"smiles": "COc1cc(C2CC(=O)Nc3c2cc(Br)c2ccccc32)cc(Br)c1OC", "note": "(stereo unspecified)", "growth": "58.7% (inactive)"}
    ]},
    {"tested_on": "EKVX NSCLC", "assay": "NCI-60 one-dose screen, 48 h (100 = growth as untreated, 0 = no growth, -100 = all killed)", "details": "10 µM unless noted", "values": [
      {"smiles": "O=[N+]([O-])c1ccc(N/N=C/c2c(O)ccc3ccccc23)nc1", "growth": "32.3% (inactive)"},
      {"smiles": "COc1cc(/C=C/c2nnc(-c3cc(-c4ccccc4)n[nH]3)o2)cc(OC)c1OC", "growth": "102% (inactive)"},
      {"smiles": "COc1cccc(-c2nnc(N)o2)c1", "growth": "100% (inactive)"},
      {"smiles": "CSc1nc2c(c(=O)n1C)C(c1ccccc1)C1=C(N2)/C(=C/c2ccccc2)CCC1", "note": "(stereo unspecified)", "growth": "39.1% (inactive)"},
      {"smiles": "CCCCCCC/C(=N\\N=C(N)N)c1ccc(O)cc1", "growth": "55.1% (inactive)"},
      {"smiles": "C[N+]1(CCC[N+]2(C)C[C@@H]3[C@H](C2)[C@@H]2C=C[C@H]3C2)CCOCC1", "note": "(stereo partly specified)", "growth": "118% (inactive)"},
      {"smiles": "O=C(CCc1nnc(SCc2ccccc2)s1)c1nc2ccccc2[nH]1", "growth": "93.8% (inactive)"},
      {"smiles": "c1csc([C@@H]2C[C@@H]3Cc4ccc5ccccc5c4N2O3)c1", "growth": "78.8% (inactive)"},
      {"smiles": "CCCCCCC(C)(O)c1ccccc1", "note": "(stereo unspecified)", "growth": "101% (inactive)"},
      {"smiles": "CCN1C2=C(SC(=S)C1=C1SC(C(=O)OC)=C(C(=O)OC)S1)SC(=Nc1ccc(OC)cc1)C2=O", "growth": "34.7% (inactive)"},
      {"smiles": "CCCc1cc(=O)n2c(C(=O)Nc3ccccc3OC)c(C(=O)Nc3ccc(F)cc3)sc2n1", "growth": "52.8% [30 µM] (inactive)"},
      {"smiles": "C=Cc1nn2c(CCC(=O)c3nc4ccccc4[nH]3)nnc2s1", "growth": "106% (inactive)"},
      {"smiles": "CCOC(=O)C(C(C)=O)c1nc2sc3cc(Cl)ccc3n2c(=N)c1C#N", "note": "(stereo unspecified)", "growth": "73.6% (inactive)"},
      {"smiles": "COc1ccc2nccc(/C=C/c3ccnc4ccc(OC)cc34)c2c1", "growth": "105% (inactive)"},
      {"smiles": "COc1ccc(-c2c(-c3cc(OC)c(OC)c(OC)c3)noc2N)cc1", "growth": "45.9% (inactive)"},
      {"smiles": "COc1ccc(-c2cc(C(=O)Nc3nc4cc(C)c(C)cc4s3)nc3cc(-c4ccccc4)nn23)cc1OC", "growth": "107% (inactive)"},
      {"smiles": "COc1ccc(-c2cc(Cc3cccs3)c(=O)n(Cn3ccc4ccccc43)n2)cc1", "growth": "101% (inactive)"},
      {"smiles": "COc1ccc(-c2cc(Cc3cccs3)c(=O)n(Cn3cncn3)n2)cc1", "growth": "103% (inactive)"},
      {"smiles": "COc1ccc(/C=C/C(=O)Nc2cccnc2Nc2ccc(F)cc2)cc1", "growth": "88.4% (inactive)"},
      {"smiles": "O=C1NCC(Nc2ccc(Br)cc2Cl)C(=O)N1", "note": "(stereo unspecified)", "growth": "90.7% (inactive)"},
      {"smiles": "CC/C=C\\C=C/C(=O)N/C=C/CC1Cc2cccc(O)c2C(=O)O1", "note": "(stereo unspecified)", "growth": "88.8% (inactive)"},
      {"smiles": "Cc1cc(C)c2c(c1)N1OC(C2)C[C@H]1/C=C/c1ccccc1", "note": "(stereo partly specified)", "growth": "90% (inactive)"},
      {"smiles": "CC[C@H](C)C(=O)O[C@H]1C[C@@H](C)C=C2C=C[C@H](C)[C@H](CC[C@@H]3C[C@@H](O)CC(=O)O3)[C@H]21", "growth": "62.4% (inactive)"},
      {"smiles": "N#Cc1cnc2cc(OC[C@H](O)CO)c(NC(=O)CC3CSSC3)cc2c1Nc1ccc(OCc2cccc(F)c2)c(Cl)c1", "growth": "-69.9% (active)"},
      {"smiles": "COc1cc(C2CC(=O)Nc3c2cc(Br)c2ccccc32)cc(Br)c1OC", "note": "(stereo unspecified)", "growth": "41.7% (inactive)"},
      {"smiles": "COC(=O)CCC1=C(C)/C(=C/c2[nH]c(-c3ccc[nH]3)cc2OC)N=C1C", "growth": "46.4% (inactive)"}
    ]}
  ]
}
